These entries were drawn from the full list.
aSyn 5UTR act: Activators working through SNCA 5'UTR binding (MLPCN). alpha-synuclein 5'UTR reporter, activators screen. activity score, % (tested at 7.5 µM), hits read low. actives 7.1% (n = 300,000); in the data active = activity score below about -60%
A number is an active result; i = inactive.

SMILES	aSyn 5UTR act
BrC(=C\c1ccccc1)/C=N/N1CCN(c2ccccc2)CC1	-65.3
CN(C)c1ccc(C(=S)NCc2ccco2)cc1	-69
COc1ccc(N2CCN(c3nccs3)CC2)cc1	-154
Cc1ccc(-c2noc(-c3ccoc3C)n2)cc1	-186
Cc1ccc(C(=O)N/N=C\c2ccccc2[N+](=O)[O-])cn1	-111
Cc1oc2cc3oc(=O)cc(C)c3cc2c1C	-87.5
CCCCc1nc2cc(C(=O)N3CCC(O)CC3)ccc2o1	-83
COc1ccc(CNC(=O)c2noc3c2CCCCC3)cc1	-62
O=C(COC(=O)c1ccc2[nH]c3c(c2c1)CCCC3)Nc1ccccc1	-63.9
O=C(NCCc1ccccc1F)C(=O)Nc1nccs1	-122.1
CC(=O)c1cc2c(=O)c3ccccc3oc2nc1C	-116.4
Oc1cccc(N2Cc3ccccc3C2)c1	-82
Cc1ccc(NC(=O)C2CC3CCC2C3)c(Br)c1 (stereo unspecified)	-110
Cc1ccsc1C(=O)OCc1csc(-c2ccccc2)n1	-99
c1ccc(CSc2nnc(NC3=NCCCCC3)s2)cc1	-89
Cc1ccc(S(=O)(=O)c2cc3c(=O)n4ccccc4nc3n(CCc3ccccc3)c2=N)cc1	-231
O=C(O)c1ccccc1N/N=C\c1ccnc2ccccc12	i
CCOC(=O)CNC(=O)c1sc(NC(=O)c2cccc(F)c2)nc1C	-98
c1ccc(OCCOc2cccc3cccnc23)cc1	-94
CCOC(=O)c1c(C)[nH]c(C=O)c1Cc1cccc(Cl)c1	i
Cc1cc(NC(=O)COc2cccc3cccnc23)no1	-96
COc1ccc(-c2noc(CCc3ccccc3)n2)cc1	-148
N#CCc1nc(CSc2nc3ccccc3o2)cs1	-134
CCCOc1cccc(C(=O)NC(=S)Nc2ccccc2)c1	-102
CSc1nc(N(C)NC(=O)c2ccc(Cl)cc2)c2ccccc2n1	i
SMILES	aSyn 5UTR act
O=C(NC(=O)c1ccccc1)NC1(C(F)(F)F)OCCO1	-113
COc1ccc(OCc2cccc(C(=O)Nc3cc(C)on3)c2)cc1	i
O=C(N/N=C/C=C/c1ccccc1)c1n[nH]c2c1CCC2	i
CCOC(=O)c1ccc(NC(=O)N(CC)CC)cc1	-115
COC(=O)C(Cc1ccc(OC(=O)c2ccccc2C)cc1)N1Cc2ccccc2C1=O (stereo unspecified)	-142
Cc1ccc(NCC(=O)N/N=C\C(Br)=C\c2ccccc2)cc1	-65.0
COc1ccccc1Nc1nc(-c2cccc([N+](=O)[O-])c2)cs1	-77.2
CCCn1nnc(NC(=O)c2ccc(Cl)cc2Cl)n1	-115
CCOC(=O)Cc1ccc2sc(-c3ccccc3)nc2c1	-82
O=C(Nc1ccc2c(c1)Cc1ccccc1-2)c1ccncc1	-134
C/C(CC(=O)Nc1cccc2c1CCCC2)=N\NC(=O)c1ccccc1N	-110
Cc1ccc(NC(=O)c2ccc(CSc3nnc(-c4ccncc4)n3C)cc2)cc1	-108
COc1ccccc1NS(=O)(=O)c1cccc(C(=O)NC2CCN(Cc3ccccc3)CC2)c1	i
Cc1ccc(-c2nnc(-c3ccc(Br)cc3)o2)o1	-135
O=C(CC1CCCC1)Nc1ccc(Br)cc1	-138
CCC(C)c1ccc(NC(=O)c2cccnc2)cc1 (stereo unspecified)	-269
O=C(c1csc(Nc2ccccc2Cl)n1)N1CCCC1	-117
O=C(CSc1cccs1)Nc1ccc2ccccc2c1	-125.7
CCOC(=O)C1(Cc2cccc(OC)c2)CCCN(C(=O)CNC(C)=O)C1 (stereo unspecified)	-115
CCOC(=O)Cn1c(=NC(=O)c2ccc([N+](=O)[O-])s2)sc2ccccc21	-179.5
O=C(Cc1nc2ccccc2[nH]1)c1ccc([N+](=O)[O-])cc1	-89.8
CCOc1cccc(C=Nc2cc(C)cc(C)c2O)c1O	-85
CC(C)COc1ccc(-c2cc(C(=O)NN)[nH]n2)cc1	-83.0
O=C(/C=C/c1cccc(Oc2ccccc2)c1)N1CCOCC1	-95
CCN(CC)c1ccc(Nc2cc3n(c(=O)n2)CCc2cc(OC)c(OC)cc2-3)cc1	i
SMILES	aSyn 5UTR act
O=C(NCc1ccco1)c1ccc2ccccc2c1	-63.5
CCOC(=O)c1ccccc1NC(=O)CSc1ccc(-c2ccccn2)nn1	i
CCOC(=O)CC(=O)CSc1ncnc2c1cnn2-c1ccccc1	-105
O=C(NNc1ncnc2c1cnn2-c1cccc(Cl)c1)c1ccco1	-158.2
COc1ccc(-n2ncc3c(N4CCC(C(N)=O)CC4)ncnc32)cc1	-124.1
COc1cc(C)c(Cl)c(C)c1S(=O)(=O)NC1CC(C)(C)NC(C)(C)C1	-160
Brc1cccc(OCCSc2ncccn2)c1	-69
CCOC(=O)c1sc(Nc2nc3ccc(OC)cc3s2)cc1C	-68.9
COc1ccc(-c2ncc3ccccn23)cc1	-142
COc1ccc2oc(=O)c(C(=O)Nc3cccc(C)c3)cc2c1	-127.6
CC1=NN(c2ccccc2)C(=O)/C1=C/c1ccc[nH]1	-181
O=C(NCCc1ccccc1)C1=COCCO1	-129
CCn1cnc2cc(NCc3ccc(Br)cc3)ccc21	-140
Clc1ccc(-n2ncc3c(NCc4ccc5c(c4)OCO5)ncnc32)cc1	-81
COc1ccc2cc3c(N)c(C(=O)N4CCCC4)sc3nc2c1	-189.3
CCOC(=O)c1cc2c(=O)c3ccccc3oc2nc1C	-152.7
Cc1ccccc1NC(=O)n1ncc2cc(Cl)ccc21	-97.8
C=CCC1(CC=C)CCCN1C(=O)c1cc(COc2ccc(C)nc2)on1	-78
Nc1nnc(SCc2coc(-c3ccc(Cl)cc3)n2)s1	-118
Cc1cc2[nH]c3ccccc3c2c(C)n1	-85
O=C(N/N=C/C(Br)=C/c1ccccc1)NC1CCCCC1	-84.7
O=C(CSc1cccs1)Nc1cccc2ccccc12	-112.4
COc1cc(OC)c(C(=O)Nc2ccc3ccccc3c2)cc1OC	-232
CN(C)CCCN(C(=O)c1ccc2c(c1)CCCC2)c1nc2c(F)cccc2s1	-157
C=CCn1c(C)cc(C(=O)CSc2n[nH]c(N)n2)c1C	-79
SMILES	aSyn 5UTR act
CCOc1ccc(-c2cc(CCCC(=O)NCCc3ccccc3)no2)cc1	i
N#CCn1cc(/C=N/NC(=O)c2cc3c(ccc4ccccc43)o2)c2ccccc21	-112.4
C=CCOc1ccc(CNc2nccs2)cc1	-73.5
Cc1nc(CC(=O)Nc2nc(-c3ccccc3)cs2)cs1	-66
COc1ccccc1CNc1ccc(Br)cn1	-113.0
Cc1csc(SCc2nnc(-c3ccc(Cl)cc3)o2)n1	-173
CC(=O)N(C)c1nc(-c2ccc(Cl)cc2)cs1	-116
Nc1ccc2nc(-c3ccc(N)c(Cl)c3)[nH]c2c1	-115
Cc1nc(C(C)NC(=O)c2cc(COc3ccc(C)c(C)c3)on2)c(C)s1 (stereo unspecified)	-82.2
COc1ccc(N/N=C(/C)c2cnnc(-c3ccccc3)n2)cc1	-70
C=CCNc1ncnc2c1[nH]c1ccc(Cl)cc12	-197
O=C(Nc1ccc(OC(F)(F)F)cc1)Nc1cccnc1	-110
CCCCOC(=O)Nc1nc2ccccc2s1	-252.5
Clc1ccc(OCCSc2ncccn2)c(Br)c1	-114
